N370S GC mod – inhibitors or activators of N370S glucocerebrosidase for Gaucher disease; N370S GC spleen homogenate, 4MU-glucoside fluorescence; P04062; 330,000 tested, 0.092% active; Potency, µM (doses to about 59.4 µM), hits mostly inhibitors
CBFb-RUNX1 inh – CBF-beta/RUNX1 interaction disruption; Q01196+Q13951; AlphaScreen CBFb-His/RUNX1-biotin binding, biochemical; Potency, µM (highest dose often 59.8 µM), most hits filed as inhibitors; 230,000 tested, under 10 active
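Interaction loss through any mechanism counts as activity. Pre-formed complex of His-CBF-beta and biotin-RUNX1 (30 nM apiece) is incubated with compound 15 min, then with 50 ng nickel and 50 ng streptavidin beads for 90 min before AlphaScreen detection.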
Anesthetic bind – binds horse apoferritin like a general anesthetic; P02791; apoferritin/1-aminoanthracene competitive binding, fluorescence; Potency, µM (titrated, usually from 77.5 µM), most hits filed as inhibitors; 350,000 tested, 0.074% active; further: nearly all actives have a fitted effect of over 20% in size
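Read-out: endpoint 1-AMA fluorescence, excitation 380 nm and emission 535 nm, after compounds sit 10 min at room temperature with 10 uM horse-spleen apoferritin in 50% saturated 1-AMA/PBS. Values come from four-parameter Hill fits.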
a7 integrin act – activators of alpha7 integrin expression for muscular dystrophy; alpha7betagal myoblasts, beta-gal FDG fluorescence, 48 h; Potency, µM (highest dose often 38.3 µM), most hits filed as activators; 350,000 tested, 0.064% active; AID 624291; further: nearly all actives have a fitted effect of over 60% in size
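Alpha7betagal+/- myoblasts (passage 13) were plated 16-24 hr, then exposed to compounds (1:260 dilution of DMSO stock) for 48 hours at 37C. After MPER lysis, β-galactosidase reporter activity was read as FDG fluorescence (ex 480/em 540) after 30 minutes.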
ClpP mod – qHTS Assay for Activators of ClpP | 340,000 tested, 1.9% active | ATP-dependent Clp protease proteolytic subunit (Bacillus subtilis (strain 168)), P80244 | AID 651965, 2013 | Potency, µM (highest dose often 57.5 µM) | purified B. subtilis ClpP, FRET peptide cleavage, 20 min; active means well fitted falling curve with a large enough effect; inconclusive means small, poorly fitted or top-dose-only effect; inactive means no such curve, though single readings can be large or run the other way; further: the source files actives as falling curves though it sought activators and does not explain the sign; nearly all actives have a fitted effect of over 65% in size
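ClpP 10 microg/mL final, pH 8 Tris/KCl buffer with BSA, glycerol, Tween-20; compound pinned in; FRET-FV substrate; RT 20 min; Ex320/Em430; ΔFRET vs ADEP 5.8 microM, DMSO, no enzyme.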
GRP78 ERSR act – induces the endoplasmic reticulum stress response in human glioma cells | U87-MG GRP78 promoter luciferase reporter, 16 h | Potency, µM, usual class: activators | 420,000 tested, 0.02% active; further: series mostly up to about 76 µM; nearly all actives have a fitted effect of over 35% in size
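Stably transfected U87-MG human glioma cells carrying a GRP78-based luminescent sensor were seeded at 1000 cells/well, pin-dosed with compounds and incubated 16 h. Luciferase reagent was then added, and end-point luminescence was read after 10 min at room temperature.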
A number is an active result; n = inactive; u = inconclusive; x = no result given; ! = not confirmed by another sample; [ ] = another dose, or the depositor's remark. The full list was thinned out, with hits kept by preference. Unless noted, the call rests on the fitted dose curve; in most records, active means well fitted curve in the direction sought with a large enough effect; inconclusive means small, poorly fitted or top-dose-only effect, or another doubt; inactive means no such curve, though single readings can be large; an effect the other way counts as inactive or inconclusive.

SMILES | N370S GC mod | CBFb-RUNX1 inh | Anesthetic bind | a7 integrin act | ClpP mod | GRP78 ERSR act
CN1CCOC(c2ccccc2)c2ccccc2C1 (stereo not drawn) | n | n | n | x | n | n
CC(C)c1nc2oc3c(NCc4cccnc4)ncnc3c2c2c1CCC2 | n[2.35 µM] | n | n | n | 14µM | n
Cn1c(=O)n(C)c2cc(S(=O)(=O)Nc3ccccc3C(=O)O)ccc21 | n | x | n | n | u | n
CCCNC(=O)NS(=O)(=O)c1cnccc1Sc1ccc(Cl)c(Cl)c1 | n | n | n | n | 22µM | n
Cc1ccc2c(ccc[n+]2CC(=O)c2ccccc2)c1 | n | n | n | n | 17.8µM | n
CC(=O)Nc1cc([N+](=O)[O-])cc(NC(C)=O)c1NC(C)=O | x | x | x | x | n | n
CSc1cnc2c(=O)n(C)c(=O)[nH]c2n1 | u | n | n | n | 16µM | n
COc1ccc(-c2cc(C(F)(F)F)nc(N3CCN(C)CC3)n2)cc1OC | n | n | n | n | n | n
COc1cc(=O)n2c(c1C(=O)NCc1ccco1)CCN(Cc1ccc(F)cc1Cl)CC2 | x | x | x | x | x | n
O=C(CN(Cc1ccccc1)S(=O)(=O)c1ccc(Br)cc1)NCC1CCCO1 (stereo not drawn) | n | x | n | n | 25µM | n
COc1cc(C(=O)Nc2cc(C)ccc2C)ccc1OCc1c(C)noc1C | x | x | x | n | x | n
COc1ccc(OCc2nnc3n2N=C(c2ccc(Br)cc2)CS3)cc1 | n | n | 14µM | n | n | n
Nc1ccccc1C(=O)NC(=O)Nc1ccc(Oc2ncc(Br)cn2)c(Cl)c1 | x | x | x | n | 22µM | n
COc1ccccc1C1CN(Cc2ccc(Sc3nncn3C)o2)Cc2ccccc2O1 (stereo not drawn) | x | x | x | x | x | n
COc1ccc(CN2CC[C@H]3C=CC[C@@H](C(=O)Nc4ccc(Cl)cc4Cl)[C@H]3C2=O)cc1OC | x | x | x | x | n | n
CN(C)/[N+]([O-])=N/Oc1cc(F)c([N+](=O)[O-])cc1[N+](=O)[O-] | x | x | x | x | x | n
COc1ccc(CN2C[C@H](Sc3nc4ccccc4[nH]3)C[C@H]2C(=O)N(C)C)c2ccccc12 | x | x | x | x | x | n
CC(=O)C(C)Oc1cc(C)cc2oc(=O)c(C)c(C)c12 (stereo not drawn) | n | n | n | u | 3.2µM | n
COc1ccccc1-c1cc2c(c(OC)c1)OCCN(C(=O)Cn1nc(-c3ccccc3)c3ccccc3c1=O)C2 | x | x | x | x | x | n
Fc1ccc(/C=C/c2nnc(-c3cccs3)o2)cc1 | n | n | n | n | x | n
C[N+](C)(CCCCCI)c1ccc(/C=C/c2nc3ccccc3s2)cc1 | x | x | x | x | n | n
O=C1Nc2ccccc2C(=O)N2CCCCC12 (stereo not drawn) | n | n | n | n | n | n
CC(=O)c1cc(CC=C(C)C)c(O)cc1O | n | n | u | n | n | n
FC(F)(F)c1cccc(CNc2ncccc2-c2nc3cc(Cl)ccc3o2)c1 | n | n | n | n | 32µM | n
CSc1ccc2c(c1)C(N1CCN(C)CC1)Cc1ccccc1S2 (stereo not drawn) | 18µM! | n | n | n | n | n
SMILES | N370S GC mod | CBFb-RUNX1 inh | Anesthetic bind | a7 integrin act | ClpP mod | GRP78 ERSR act
COc1cc2cc(CN(CCc3ccccc3C)C(=S)NCCCN(C)C)c(=O)[nH]c2cc1OC | n | n | n | n | 14µM | n
O=C(CN1CCCCC1)Nc1ccc(NC(=O)c2ccc(Cl)cc2)cc1Cl | n | n | n | n | 14µM | n
CCOC(=O)Cc1cnc(NC(=O)Cn2nnc(-c3ccc(OCC)cc3)n2)s1 | n | n | u | n | 22µM | n
C[C@@H]1CN(Cc2ccc3c(c2)CN(C(=O)c2ccc(Oc4ccccc4)o2)CCO3)C[C@H](C)O1 | x | x | x | x | x | n
CCCOc1ccc(-c2nnc(-c3ccco3)o2)cc1 | n | n | n | n | 40µM | n
CCCCC(=O)O[C@]1(C(=O)CO)CCC2C3CCC4=CC(=O)CCC4(C)C3C(O)CC21C (stereo partly drawn) | x | x | x | x | x | n
Cc1ccc(-c2csc3ncnc(Oc4ccc5c(C)cc(=O)oc5c4)c23)cc1 | n | u | n | n | 28.2µM | n
Cc1ccc(S(=O)(=O)CC(=O)N2CCN(c3cccc(C(F)(F)F)c3)CC2)cc1 | n | x | n | n | n | n
Cc1ccc(C(=O)NC(C)CCc2ccccc2)cc1S(=O)(=O)N1CCOCC1 (stereo not drawn) | x | x | x | n | 28.2µM | n
Brc1ccc[n+](CCC2CCCCC2)c1 | x | x | x | x | n | n
CCC[N+](C)(C)c1ccc(/C=C/c2ccnc3ccccc23)cc1 | x | x | x | x | n | n
CCOC(=O)N(C)c1ccc(C(O)(C(F)(F)F)C(F)(F)F)cc1 | n | n | u | n | 32µM | n
O=C1CC(c2ccco2)CC2=C1C1c3ccccc3C(=O)N1c1ccccc1N2 (stereo not drawn) | n | n | n | n | n | 28.2µM
COc1ccc(-c2cc(C(F)(F)F)c(C#N)c(SCC(=O)O)n2)cc1 | n | n | n | n | x | n
Cc1ccc(NC(=O)C(C)OC(=O)CCNS(=O)(=O)c2ccc(C)cc2)cc1 (stereo not drawn) | n | n | n | n | 32µM | n
COc1ccc(OC)c(CNC(=O)c2ccc3nc(C(C)C)oc3c2)c1 | x | x | n | x | 32µM | n
COc1ccc(-c2cc(C(F)(F)F)nc(N3CCCCC3)n2)cc1OC | n | n | n | n | 35µM | n
O=C1c2ccccc2NC(c2cccnc2)N1c1ccccc1F (stereo not drawn) | n | n | n | n | 11.2µM | n
COc1cc(-c2cnc3ccccc3c2)cc2c1OCCN(C(=O)Cn1nccc1C)C2 | x | x | x | x | x | n

Source: PubChem
